Inconclusive results are not listed. Calls of active or inactive are those of the source. The call rests on the fitted dose curve; in most records, active means well fitted curve in the direction sought with a large enough effect (not every such curve was filed as active); inconclusive means small, poorly fitted or top-dose-only effect, or effect the other way, or another doubt; inactive means no such curve, though single readings can be large or run the other way.
Test: Cell viability assay for measurement of the protective activity of small molecules against cell death caused by Zika virus infection in human neural progenitor cells (hNPCs)
Conditions: hNPC ZIKV-induced death protection, ATP luminescence, 72 h; series mostly up to 46.1 µM
Procedure, shortened: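 Luminescent ATP content after 72 h ZIKV infection (2 FFU/cell) of hNPCs, compounds added 1 h before virus. Protection expressed as percent inhibition of the infection-induced drop in cell viability.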

| Structure (SMILES) | outcome |
| --- | --- |
| O[C@@H](COc1cccc2ncccc12)CN1CCN(C2c3ccccc3[C@@H]3[C@H](c4ccccc42)C3(F)F)CC1 (stereo partly drawn) | inactive |
| O=C(O)c1cc([N+](=O)[O-])ccc1NCCCc1ccccc1 | inactive |
| NC1CCC(Nc2nc(Nc3ccc(C(=O)N4CCCCC4)cc3)c3ncn(-c4cccc(F)c4)c3n2)CC1 (stereo not drawn) | inactive |
| Nc1nc2ccc([N+](=O)[O-])cc2s1 | inactive |
| CC(C(=O)O)c1ccc(-c2ccccc2)c(F)c1 (stereo not drawn) | inactive |
| O=C(O)c1ccccc1Nc1cccc(C(F)(F)F)c1 | inactive |
| Cc1nc(-c2ccc(OCC(C)C)c(C#N)c2)sc1C(=O)O | inactive |
| O=C(O)Cc1ccc(-c2ccccc2)cc1 | inactive |
| CCCCCCCCCCCC(=O)[O][Sn]([CH2]CCC)([CH2]CCC)[O]C(=O)CCCCCCCCCCC | inactive |
| Cc1c(N)c(=O)n(-c2ccccc2)n1C | inactive |
| CCN(CC)c1ccc(C(=C2C=CC(=[N+](CC)CC)C=C2)c2cc(S(=O)(=O)O)ccc2S(=O)(=O)[O-])cc1 | inactive |
| Cc1cc(O)c2ccccc2c1O | inactive |
| c1ccc(CCNc2nc(-c3ccccc3)cs2)cc1 | inactive |
| Cc1cccc(C#Cc2ccccc2)n1 | inactive |
| N#C/C(=C\c1ccc(O)c(O)c1)C(=O)Nc1ccccc1 | inactive |
| COc1ccc(C=CC(=O)Nc2ccccc2C(=O)O)cc1OC | inactive |
| O=S(=O)(O)CCSSCCS(=O)(=O)O | inactive |
| CNC1[C@H](O)C(O[C@@H]2C(O)C(O[C@H]3O[C@H]([C@@H](C)NC)CC[C@H]3N)[C@@H](N)C[C@H]2N)OC[C@]1(C)O (stereo partly drawn) | inactive |
